Several values for one entry are separate records, joined by “and”; a condition that tells them apart may be missing. Equal values may be shown once. This is part of a sample that, as a whole, favours compounds with a hit. Of some 83,000 tested, about 20% had one in any assay.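 How to read the values: 0–100, growth inhibition (40 = 60% inhibited); 0, no net growth; -100 to 0, cell death (-40 = 40% of starting cells died; -100 = all dead).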 Activity calls are given as the source filed them. The calls were made as follows: active = growth percent below 10; inactive = the rest.
Columns and labels:
Experiment in all cases: NCI-60 one-dose screen, 48 h (100 = growth as untreated, 0 = no growth, -100 = all killed)
Details in all cases: 10 µM unless noted
[1] = system: SK-MEL-2 melanoma
[2] = system: EKVX NSCLC
[3] = system: SN12C renal
[4] = system: UO-31 renal
[5] = system: TK-10 renal
[6] = system: ACHN renal
[7] = system: CAKI-1 renal
[8] = system: A498 renal
[9] = system: CCRF-CEM leukemia
[10] = system: MOLT-4 leukemia
[11] = system: SR leukemia
[12] = system: RPMI-8226 leukemia
[13] = system: OVCAR-8 ovarian
[14] = system: OVCAR-5 ovarian
[15] = system: OVCAR-4 ovarian
[16] = system: SK-OV-3 ovarian
[17] = system: IGROV1 ovarian
[18] = system: OVCAR-3 ovarian
[19] = system: HS 578T breast
[20] = system: NCI/ADR-RES ovarian

Measured: growth

COc1cc(Cl)ccc1C
active: [6] -8.72%
inactive: [1] 30.3% | [2] 109% | [3] 72.7% | [4] 67.1% | [5] 90.5% | [7] 54.7% | [8] 110% | [9] 91.9% | [10] 81.7% | [11] 71.2% | [12] 105% | [13] 87.5% | [14] 71.1% | [15] 76.4% | [16] 93.2% | [17] 72.3% | [18] 111% | [19] 115% | [20] 97.4%

C(#CCN1CCOCC1)CCCN1CCOCC1
inactive: [1] 108% and 117% | [2] 104% and 83.1% | [3] 102% | [4] 97.6% and 89.6% | [5] 109% and 86.2% | [6] 101% and 98.3% | [7] 98.1% and 94.7% | [8] 87.1% and 104% | [9] 107% | [10] 109% and 113% | [11] 124% and 109% | [12] 112% | [13] 105% and 106% | [14] 102% and 82.7% | [15] 102% | [16] 104% and 106% | [17] 116% and 106% | [18] 116% and 111% | [19] 112% and 114%

CN(C)C(=S)N(C)C
inactive: [1] 104% | [2] 127% | [3] 104% | [4] 98.4% | [5] 99.2% | [6] 104% | [7] 98.6% | [8] 120% | [9] 97.5% | [10] 109% | [11] 94.9% | [12] 98.2% | [13] 109% | [14] 105% | [15] 101% | [16] 99.7% | [17] 153% | [18] 107% | [19] 157% | [20] 102%
